Assay results: ChEMBL document CHEMBL1201862, “PubChem BioAssay data set” (2004)
In all, about 56,000 sequences went through this assay and about 5,400 (9.6%) were called active. No stated cut-off is given here; in the data, active = GI50 up to about 1.1 µM and inactive = higher. Many of the other results were omitted from the sample, so actives are more common in it than they were. Potency and affinity values are given separately.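 Cultured in 96-well plates, cells were exposed to test compound for 48 hours across five concentrations. At the GI50, growth is halved.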

What follows are substances tested on K562 (assay: NCI tumour cell line growth inhibition, 48 h).

Which GI50 does the source give for “[Bis(aminomethyl)pentamethylenesilane]dichloropaltinum(II), CHEMBL2146202” here?
Its GI50 is 3.47 µM.

How did the GI50 turn out when “[Bis(aminomethyl)tetramethylenesilane]dichloropaltinum(II), CHEMBL2146205” was run?
The GI50 was 10.2 µM.

“[Bis(aminomethyl)tetramethylenesilane]tetrachloropaltinum(IV), CHEMBL2146189” was tested. Which GI50 did it give?
Its GI50 is 2.57 µM.

With “cis-Bis[[(trimethylsilyl)methyl]amino]tetrachloroplatinum(IV), CHEMBL2146191” as the substance, how does the GI50 read?
The GI50 was 2.92 µM.

Which GI50 does the source give for “[Bis(aminomethyl)dimethylsilane]tetrachloroplatinum(IV), CHEMBL2146190” here?
Its GI50 is 3.78 µM.

Which GI50 does the source give for “[Bis(aminomethyl)pentamethylenesilane]tetrachloropaltinum(IV), CHEMBL2146204” here?
Its GI50 is 1.79 µM.

How did the GI50 turn out when “[Bis(aminomethyl)diethylsilane]tetrachloroplatinum(IV), CHEMBL2146203” was run?
Its GI50 is 0.916 µM.

Which GI50 does the source give for “[Bis(aminomethyl)ethylmethylsilane]tetrachloroplatinum(IV), CHEMBL2146192” here?
The GI50 was 1.69 µM.

With “[Bis(aminomethyl)dimethylsilane]dichloroplatinum (II), CHEMBL2146201” as the substance, how does the GI50 read?
Its GI50 is 16.5 µM.

For CHLOROTRIPHENYLSTANNANE, CHEMBL515580, which GI50 is on record?
Its GI50 is 0.0256 µM.

For CISPLATIN, CHEMBL11359, which GI50 is on record?
Its GI50 is 5.56 µM.

How did the GI50 turn out when “mu-(1,7-nanodiamine-N,N')bis-(cis-aminedichloroplatimum (II)), CHEMBL2146215” was run?
Its GI50 is 30.7 µM.
